As usually defined, the viability is a read-out of living cells in per cent, often relative to untreated cells. For orientation: inhibition means the change of the read-out against control, counted positive when it falls.

Data on 5 molecules can be found in PubChem BioAssay.

Records with an inconclusive call do not appear. The source made the active and inactive calls. Rule as the data show it, unless noted: active = inhibition above about 30%; inactive = the rest.

Assay [1] in a line: reducers of endogenous Her2 protein level, primary screen, SKBR3 breast tumor cells, AlphaScreen, ATP viability (AID 461;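 active = Her2 level under about 52% in both replicate screens, with viability over 70% of control, limit read from the data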;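 as to Her2 level: lower value means less Her2 protein in the cells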;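 as to viability: percent of carrier control wells set as 100% viability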). As to conditions: 18-24 h, measured here: SKBR3 viability, ATP luminescence, at 10 µM. (Bead proximity is the source of the signal in Alpha formats.)
In assay [2] the target is Receptor tyrosine-protein kinase erbB-2 (Homo sapiens) (UniProt P04626). The description is as above. As to conditions: 18-24 h, at 10 µM, stronger effect = lower value.
A short description of assay [3]: SK-BR-3 cell growth inhibitors, pilot screen, 24 h, human (AID 572;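 active = viability at or below 10% of carrier control in both of two separate runs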;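 also: compound exposure lasted between 18 and 24 h rather than exactly 24 h; 100% = carrier-treated control wells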). The note with it: SK-BR-3 viability, CellTiter-Glo luminescence, at 10 µM, stronger effect = lower value. A general note: Cellular ATP, detected with luciferase, serves as a proxy for viable cell number.
Assay [4] is described as follows: HUVEC growth inhibition – cell-based, human, primary screen (AID 575;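 active = viability at or below 30% in both replicate assays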;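 also: 100% = median of untreated cell wells with 0.1% DMSO on each plate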). As to conditions: HUVEC proliferation, CellTiter-Glo luminescence, 72 h; at 10 µM; stronger effect = lower value.
The nature of assay [5]: growth inhibitors of H69AR lung tumor, primary screen, human, duplicate replicates (AID 580;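 active = viability at or under a set limit in both replicates, limit being median viability minus 3 SD, cut at about 48% in these data, passing the limit was not always enough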;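 also: 100% = mean luminescence of untreated wells and 0% = no signal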). As to conditions: H69AR lung tumor cells viability, ATP luminescence, 72 h; at 10 µM; stronger effect = lower value.
The nature of assay [6]: reversal of MRP1-mediated doxorubicin resistance, pilot screen, H69AR cells, doxorubicin co-treatment (AID 601;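 active = viability loss from added drug above about 55%, and viability with drug at most 40%, in both replicates, limit read from the data, passing the limit was not always enough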). The note with it: CellTiter-Glo, 72 h, at 10 µM; for differential viability (reversal): stronger effect = higher value.
Assay [7] in a line: 384-well plate pilot, post-Golgi transport modulator project, inhibition of yeast transport mutant growth (AID 636; in the data active = inhibition above about 31%). The note with it: absorbance 615 nm, about 18 h, stronger effect = higher value.
Assay [8] in a line: growth suppression of yeast trafficking mutant, preliminary HTS, modulators of trafficking downstream of Golgi apparatus project, 1536-format plate, OD 615 nm (AID 637). The note with it: yeast transport mutant growth, absorbance 615 nm, 18 h; stronger effect = higher value.
Assay [9] can be described thus: OD615 S. cerevisiae growth inhibition, permissive medium, pilot counter-assay, permissive growth control for S. cerevisiae lifespan shortening project (AID 705;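 active = growth inhibition above 25% in both replicates, a cutoff set 3 SD above the mean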). As to conditions: OD615, 24 h, at 10 µM, stronger effect = higher value.
The nature of assay [10]: Restrictive medium S. cerevisiae growth inhibition, OD615, pilot screen of yeast lifespan reduction project, restrictive growth control (AID 706;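 active = growth inhibition above a set limit, 3 SD over mean compound inhibition, in both replicates, cut at about 43% in these data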;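 also: modified DeaD lifespan yeast strain shifted to restrictive glucose medium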). As to conditions: OD615, 48 h, at 10 µM, stronger effect = higher value.
Assay [11] in a line: viability gain of MRP-1-high H69AR cells under doxorubicin, pilot screen, MRP-1 activator project, CellTiter-Glo, duplicate (AID 807;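 active = viability increase at or above a cutoff of the median across tested compounds plus 3 SD, cut at about 8.5% in these data, passing the limit was not always enough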;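 also: compound pretreatment 18-22 h then 72 h combined with doxorubicin; 0% = doxorubicin alone and 100% = vehicle without doxorubicin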). As to conditions: H69AR viability with doxorubicin, CellTiter-Glo luminescence; at 10 µM; stronger effect = higher value.
Assay [12] is described as follows: growth suppression of beta-catenin knockout HCT116, pilot screen, human colon tumor cells (AID 823;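 active = cell viability at or below a set limit in both duplicate runs, the limit being the all-compound median minus 4 SD, cut at about 23% in these data, passing the limit was not always enough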;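 also: 0% = wells killed by 20 µM Hyamine and 100% = untreated DMSO cell wells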). As to conditions: CellTiter-Glo, 60 h, at 10 µM, stronger effect = lower value.
Assay [13] is described as follows: growth suppression of PTEN-deleted HCT116, pilot screen, cell-based, HCT116 clonal line, CellTiter-Glo (AID 824;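 active = viability at or below 27.92% in each of two runs, the all-compound median minus 4 SD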;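 also: 0% = 20 µM Hyamine control and 100% = vehicle cell control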). As to conditions: 60 h, at 10 µM, stronger effect = lower value.
A short description of assay [14]: inhibitors of the yeast RAM network, pilot screen, dse1pr::URA3 reporter, 5-FOA selection (AID 869;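 active = inhibition over a set limit, the all-compound mean plus 3 SD, in both replicate runs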;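 also: 0% = DMSO wells with no growth and 100% = 10 µM 1-NA-PP1 with full growth; RAM network block rescues cells from 5-FOA so hits raise OD615 growth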). As to conditions: S. cerevisiae dse1pr::URA3 5-FOA growth, OD615, 2 d; at 10 µM; stronger effect = higher value; strain carries analog-sensitive mutant Cbk1 kinase.
Assay [15] can be described thus: RAM signaling pathway blockade in yeast – S. cerevisiae, Pdr1DBD-CYC8 efflux-inhibited sensitized strain, primary screen (AID 1298;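 active = RAM network inhibition above 8.4% in each of two replicates, 3 SD over the compound average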;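 also: 0% = DMSO untreated cells without growth and 100% = 10 µM 1-NA-PP1 full growth; higher means more yeast growth rescued from 5-FOA killing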). As to conditions: S. cerevisiae cbk1-as DSE1-URA3 strain, 5-FOA growth OD615, 2 d; at 50 µM; stronger effect = higher value.
Setting [16] is: H69AR cells + 2 uM doxorubicin, measured here: viability with 2 uM doxorubicin, stronger effect = lower value.
The mark [17] stands for this setting: H69AR cells, compound alone cytotoxicity.

Sequence of Receptor tyrosine-protein kinase erbB-2 (Homo sapiens) (P04626 whole entry, looked up): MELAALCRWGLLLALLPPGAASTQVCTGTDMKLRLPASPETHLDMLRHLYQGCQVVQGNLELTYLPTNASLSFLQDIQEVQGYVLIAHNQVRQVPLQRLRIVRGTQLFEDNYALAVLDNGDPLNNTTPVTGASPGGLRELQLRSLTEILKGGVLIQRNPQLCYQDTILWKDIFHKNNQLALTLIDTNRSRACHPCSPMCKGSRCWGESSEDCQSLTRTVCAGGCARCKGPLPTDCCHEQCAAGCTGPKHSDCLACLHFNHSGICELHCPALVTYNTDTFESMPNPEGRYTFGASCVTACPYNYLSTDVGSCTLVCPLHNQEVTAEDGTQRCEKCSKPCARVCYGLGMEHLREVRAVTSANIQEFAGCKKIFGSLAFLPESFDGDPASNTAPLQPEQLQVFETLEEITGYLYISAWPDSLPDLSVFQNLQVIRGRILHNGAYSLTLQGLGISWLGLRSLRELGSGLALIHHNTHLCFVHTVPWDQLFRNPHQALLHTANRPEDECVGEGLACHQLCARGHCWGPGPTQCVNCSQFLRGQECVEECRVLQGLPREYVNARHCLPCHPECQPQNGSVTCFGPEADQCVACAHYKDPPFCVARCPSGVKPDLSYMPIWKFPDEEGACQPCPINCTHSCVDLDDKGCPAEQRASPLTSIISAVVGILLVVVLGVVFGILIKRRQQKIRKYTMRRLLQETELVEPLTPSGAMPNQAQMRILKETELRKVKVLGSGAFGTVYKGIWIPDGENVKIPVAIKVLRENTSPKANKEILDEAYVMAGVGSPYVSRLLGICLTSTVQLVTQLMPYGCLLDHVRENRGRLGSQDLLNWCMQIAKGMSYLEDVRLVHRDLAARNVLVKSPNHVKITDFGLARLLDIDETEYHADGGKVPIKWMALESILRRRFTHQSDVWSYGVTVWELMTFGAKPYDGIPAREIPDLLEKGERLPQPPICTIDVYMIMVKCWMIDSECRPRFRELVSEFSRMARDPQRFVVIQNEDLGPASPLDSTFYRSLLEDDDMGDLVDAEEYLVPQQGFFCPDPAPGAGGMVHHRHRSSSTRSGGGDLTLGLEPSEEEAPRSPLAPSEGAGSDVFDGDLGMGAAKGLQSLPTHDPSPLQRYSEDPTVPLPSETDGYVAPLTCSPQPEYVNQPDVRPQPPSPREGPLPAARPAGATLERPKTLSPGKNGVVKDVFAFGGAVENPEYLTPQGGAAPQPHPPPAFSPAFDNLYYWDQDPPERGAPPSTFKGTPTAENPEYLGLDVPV

For the molecule `CN(Cc1ccccc1)S(=O)(=O)c1ccc(S(=O)(=O)N2CCN(CCC#N)CC2)cc1`, the viability is 91% in [1]; 91% (inactive) in assay [3]; 92.4% (inactive) in [4]; 77.2% (inactive) in assay [5]; 61.8% in assay [6] (setting [16]); 77.2% in assay [6] (setting [17]). Further, the viability is 96.9% (inactive) in assay [12] and 92.3% (inactive) in [13]. Moreover, the Her2 level in assay [2] is 116% (inactive). In addition, the differential viability (reversal) in [6] (H69AR cells + 2 uM doxorubicin) is 15.4% (inactive). Also, the figures for the inhibition in assay [7], in [8] and in [14] were -4.23% (inactive), -7.17% (inactive) and 0.725% (inactive), respectively. For the same molecule, the growth inhibition in [9] is -12% (inactive); in [10] it was -4.41% (inactive). Moreover, the viability increase in [11] was -8.59% (inactive). Moreover, the RAM network inhibition in assay [15] is 4.91% (inactive).
For `COc1ccc(C2CC(c3ccco3)n3ncnc3N2)cc1` (stereo not given), the viability in assay [1] is 88%; in assay [3] it was 88% (inactive); in [4], 93.1% (inactive); in [5], 95.4% (inactive); in assay [6] (setting [16]), 98.6%; in [6] (setting [17]), 95.4%. In addition, the viability in [12] is 97.7% (inactive); in [13], 94.6% (inactive). Moreover, the Her2 level in assay [2] was 97% (inactive). Moreover, the differential viability (reversal) in [6] (H69AR cells + 2 uM doxorubicin) was -3.17% (inactive). The results for the inhibition in assay [7], in assay [8] and in [14] were -3.07% (inactive), -8.5% (inactive) and 2.36% (inactive), respectively. Besides, the results for the growth inhibition in assay [9] and in [10] were -4.26% (inactive) and 1.61% (inactive), respectively. For the same molecule, in [11], the viability increase was -0.91% (inactive). In addition, the RAM network inhibition in assay [15] was 0.32% (inactive).
Turning to `CCN1CCN(C(c2cccs2)C(C)NC(=O)c2ccccc2)CC1` (stereo not given), the viability in assay [1] was 92%; in assay [3] it was 92% (inactive); in [4], 104% (inactive); in assay [5] it was 87.3% (inactive); in assay [6] (setting [16]) it was 81.3%; in [6] (setting [17]), 87.3%. The viability in assay [12] is 101% (inactive); in assay [13], 105% (inactive). For the same molecule, the Her2 level in [2] is 88% (inactive). In addition, the differential viability (reversal) in assay [6] (H69AR cells + 2 uM doxorubicin) was 6.01% (inactive). The inhibition was -0.26% (inactive) in [7], 4% (inactive) in [8] and -0.445% (inactive) in assay [14]. The growth inhibition was -5.51% (inactive) in assay [9] and 1.4% (inactive) in [10]. The viability increase in [11] is -0.71% (inactive). The RAM network inhibition in assay [15] is 5.79% (inactive).
`Cc1onc(-c2c(Cl)cccc2Cl)c1C(=O)NCC1CCCO1` (stereo not given): the viability in assay [1] is 111%; in assay [3], 111% (inactive); in [4], 97.7% (inactive); in assay [5] it was 111% (inactive); in assay [6] (setting [16]) it was 95.2%; in assay [6] (setting [17]), 111%. In addition, the values for the viability in [12] and in assay [13] were 91.7% (inactive) and 92.9% (inactive), respectively. Moreover, the Her2 level in assay [2] is 104% (inactive). For the same molecule, the differential viability (reversal) in assay [6] (H69AR cells + 2 uM doxorubicin) is 16% (inactive). Also, the inhibition in assay [7] was -4.59% (inactive); in [8] it was -5.74% (inactive); in [14] it was -1.21% (inactive). Moreover, the figures for the growth inhibition in assay [9] and in assay [10] were 6.24% (inactive) and -5.78% (inactive), respectively. Moreover, the viability increase in [11] is -1.12% (inactive). The RAM network inhibition in assay [15] is -0.45% (inactive).
Take `COc1ccc(S(=O)(=O)NCC(c2cccnc2)N2CCN(C)CC2)cc1C` (stereo not given): the viability in [1] was 97%; in [3] it was 97% (inactive); in assay [4], 80.9% (inactive); in [5], 91% (inactive); in assay [6] (setting [16]), 93.5%; in assay [6] (setting [17]), 91%. Moreover, the viability in assay [12] is 97.8% (inactive); in assay [13], 96.1% (inactive). Besides, the Her2 level in assay [2] is 98.5% (inactive). The differential viability (reversal) in [6] (H69AR cells + 2 uM doxorubicin) is -2.52% (inactive). The inhibition in assay [7] is -0.64% (inactive); in assay [8], -2% (inactive); in assay [14], 2.23% (inactive). In addition, the growth inhibition in assay [9] is 1.16% (inactive); in assay [10], -9.37% (inactive). For the same molecule, in [11], the viability increase is -2.64% (inactive). In assay [15], the RAM network inhibition is 0.11% (inactive).
